The campaign covered roughly 300,000 compounds. About 2,400 (0.8%) were called active. This excerpt belongs to a sample that is enriched for actives. A number with no mark means an inactive call.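 How the source made its calls: active means Every replicate reaches about 75%, or at least half do and their mean reaches it too (limit read from the data); inconclusive means At least half of replicates reach the limit but their mean does not; inactive means Under half of replicates reach the limit.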

The assay is described as follows: INS-1E beta cell survival under cytokines – luminescence, primary screen (AID 435005).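 Further: 0% = cytokine-treated negative control wells and 100% = positive control rescue; higher means more ATP so stronger rescue from cytokine killing.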 To be noted: INS-1E cytokine-induced death, ATP luminescence, 48 h; stronger effect = higher value; percent of positive-control rescue, neutral wells zero; concentration not given here.
On to `Cc1ccc2c(c1)NC(=O)[C@@]1(C)[C@@H](c3ccccc3)[C@H]3COc4ccc(Cl)cc4[C@@H]3N1C2=O`, for which the protection from apoptosis was -5.63%.
Regarding `Cc1ccc(-c2nn(-c3ccccc3)cc2C(=O)Nc2cccc(S(=O)(=O)N3CCOCC3)c2)cc1`, the protection from apoptosis was 1.74%.
For `CCOc1ccc2nc(NC(=O)c3cc([N+](=O)[O-])ccc3N3CCOCC3)sc2c1` the value was 32.1%.
Consider `NNC(=O)c1nnn(-c2nonc2N)c1CN1CCCC1`, for which the protection from apoptosis was 0.21%.
For `Cc1noc(C)c1S(=O)(=O)N(C)C[C@H]1Oc2ccc(NC(=O)C3CC3)cc2C(=O)N([C@H](C)CO)C[C@@H]1C` the value was 4.52%; for `COc1cccc(CNCCc2c[nH]c3ccccc23)c1OCc1ccccc1F`, 82.8% (active); for `CCCSc1ccc([C@H]2N[C@@](Cc3ccccc3)(C(=O)OC)[C@H]3C(=O)N(C)C(=O)[C@@H]23)cc1`, -4.97%.
`CCOC(=O)c1ccc(NC(=O)Cn2nnc(-c3ccc(C)cc3)n2)cc1`: the protection from apoptosis is 3.31%.
On to `N#Cc1ccc(Oc2cc(C(F)(F)F)nc(-c3ccccn3)n2)cc1`, for which the protection from apoptosis was -3.82%.
Consider `Cc1cc(C(=O)N/N=C/c2ccccn2)c2ccccc2n1`, for which the protection from apoptosis was -6.79%.
For `COc1ccc(C2CC(c3ccc(Cl)cc3Cl)Nc3nc(N)nn32)cc1OC` (configuration not stated), the protection from apoptosis was -0.0368%.
For `COc1ccc(OCCCC(=O)Nc2cccc(S(=O)(=O)N3CCCCCC3)c2)cc1` the value was -3.4%; for `O=C(Nc1cc(S(=O)(=O)N2CCCCC2)ccc1Cl)C1COc2ccccc2O1` (configuration not stated), 3.53%.
Take `COc1cc(NC(=O)COC(=O)c2cc(S(=O)(=O)N3CCOCC3)ccc2F)cc(OC)c1`: the protection from apoptosis was -2.85%.
Take `COc1cccc2c(N/N=C/c3ccco3)cc(C)nc12`: the protection from apoptosis was 0.451%.
Turning to `C[C@@H]1CN([C@@H](C)CO)C(=O)c2cccc(NS(=O)(=O)c3ccc(F)cc3)c2O[C@H]1CN(C)C(=O)NC1CCCCC1`, the protection from apoptosis was -0.297%.
For `O=C(C[C@H]1C/C=C\C[C@@H](NC(=O)OCC2c3ccccc3-c3ccccc32)C(=O)O[C@@H](c2ccccc2)CNC1=O)N[C@H](CO)Cc1ccccc1` the value was 54.4%.
The figure for `COc1ccc(N(C(=O)c2cccnc2)S(=O)(=O)c2ccc3c(c2)n(C)c(=O)n3C)cc1` is -8.54%; for `Cc1csc2nc(COC(=O)c3cccc(N(C)C)c3)cc(=O)n12` it is 0.447%; for `Cn1c(=O)[nH]c(=O)c2c1nc(N1CCN(C(c3ccccc3)c3ccccc3)CC1)n2CCO` it is 99.9% (active).
Take `COc1ccc(S(=O)(=O)N(C)C[C@H]2Oc3c(NC(=O)Nc4ccc5c(c4)OCO5)cccc3C(=O)N([C@H](C)CO)C[C@@H]2C)cc1`: the protection from apoptosis is 2.68%.
As to `Cc1cc(N/N=C\c2ccc(Br)cc2)nc(-n2nc(C)cc2C)n1`, the protection from apoptosis was 101% (active).
In the case of `CC[C@@H]1CCCCc2ccccc2[C@@H](C(=O)C[C@H](O)CC(C)=O)OC1=O`, the protection from apoptosis was -2.96%.
On to `CCN(C[C@H]1N[C@@](CC)(C(=O)OC)[C@H]2C(=O)N(Cc3ccccc3)C(=O)[C@@H]12)S(=O)(=O)c1ccccc1`, for which the protection from apoptosis is -2.88%.
`COc1ccc(C(=O)C(C)OC(=O)c2cccc(S(=O)(=O)Nc3c(C)n(C)n(-c4ccccc4)c3=O)c2)cc1` (configuration not stated): the protection from apoptosis was -20.9%.
Regarding `COc1ccc(C)cc1NC(=O)c1cc(-c2ccccc2)nc2c1cnn2C(C)C`, the protection from apoptosis is 15.6%.
As to `CCCOc1ccc(Cc2c(Cl)nc(SC)nc2NC)cc1`, the protection from apoptosis is 82.7% (active).
With `Clc1ccc(N/N=C/c2cccs2)nn1`, the protection from apoptosis was -1.26%.
As to `COCCCNC(=O)CC1C[C@H](C(=O)N2CCCCC2)[C@@]2(CCc3ccccc3)c3[nH]c4ccccc4c3CCN2C1=O` (some centres not stated), the protection from apoptosis is -3.93%.
Take `CCOC(=O)c1cnc(-n2nc(C)cc2C)nc1NNc1cc(C)nc(-c2ccccc2)n1`: the protection from apoptosis was 84.8% (active).
As to `Cc1cc(-c2n[nH]c(=S)n2/N=C/C(Br)=C/c2ccccc2)n[nH]1`, the protection from apoptosis is 84.8% (active).
For the compound `C=C(C)C(=O)O[C@H]1C/C(C)=C\C(=O)/C=C(\C)[C@H](O)[C@@H]2OC(=O)C(=C)[C@@H]21`, the protection from apoptosis was 96.8% (active).
Turning to `COc1cc(SC)ccc1C(=O)NNC(=O)C1COc2ccccc2O1` (configuration not stated), the protection from apoptosis is -1.75%.
`COC(=O)c1c(NC(=O)COc2ccc(Cl)cc2Cl)sc2c1CC(C)(C)NC2(C)C`: the protection from apoptosis was 114% (active).
As for `COc1ccc(/C=N/Nc2nc3ccccc3c(=O)[nH]2)cc1`, the protection from apoptosis is 12%.
`C/C(CC(=O)Nc1ccc(N(C)C)cc1)=N\NC(=O)c1ccccc1F`: the protection from apoptosis is 1.37%.
For `CC1O[C@@H](OC2C(O)C(C)O[C@H](OC(=O)[C@]34CCC(C)(C)C[C@H]3C3=CCC5[C@@]6(C)CC(O)C(O[C@@H]7OC(CO)C(O)[C@@H](O)[C@@H]7O)[C@@](C)(C(=O)O)C6CC[C@@]5(C)[C@]3(CO)CC4)C2O[C@H]2OC(C)[C@@H](O[C@@H]3OCC(O[C@@H]4OC(CO)C(O)[C@H](O)C4O)[C@@H](O)[C@@H]3O)[C@H](O)C2O)C(O)C(O)C1O` (some centres not stated) the value was -2.17%; for `C/C(=N\NC(=O)Cc1ccc(Br)cc1)c1cccnc1`, -3.84%; for `COc1ccc(-c2c(C#Cc3ccsc3)c3cc(-c4ccc(CN5CCOCC5)cc4)ccc3n2C)cc1`, -5.34%.
In the case of `Nn1c(SCC(=O)NC2CCCc3ccccc32)nnc1C1CC1` (configuration not stated), the protection from apoptosis is -5.42%.
The figure for `COc1ccc(C(=O)NC2CCCc3c2cnn3-c2cccc(C)c2C)c(OC)n1` (configuration not stated) is 32.4%; for `CCOC(=O)C1=C(c2ccc(OC)cc2)C(=O)c2ccccc2C1=O` it is 130% (active); for `COc1ccc2c(c1)CCNC2Cc1ccc(OC)c(O)c1` (configuration not stated) it is -7.35%.
As to `COc1cnc(-c2ccccn2)nc1Oc1ccc(C(C)(C)C)cc1`, the protection from apoptosis is 97.3% (active).
On to `O=C(c1ccc(OC2CCN(Cc3ccccn3)CC2)cc1)N1CCCCCC1`, for which the protection from apoptosis is -1.86%.
Consider `CCCN(CC(=O)NC(=O)NC1CCCCC1)CC(=O)Nc1cc(Cl)ccc1Cl`, for which the protection from apoptosis was -6.07%.
For `Cc1cccc(NC(=S)Nc2ccc3cn[nH]c3c2)c1` the value was 124% (active); for `N#Cc1cc([N+](=O)[O-])ccc1NC(=O)COC(=O)c1cnccn1`, -1.22%; for `CN(C)C(CNC(=O)c1ccc(OCc2cn3ccccc3n2)cc1)c1ccco1` (configuration not stated), 0.439%.
`Cc1ccc(/C=C/C(=O)Nc2ccc([N+](=O)[O-])c(NC(=O)/C=C/c3ccc(C)o3)c2)o1`: the protection from apoptosis is 2.69%.
For the compound `CN(CC(=O)NCC(c1ccccc1)N1CCCC1)S(=O)(=O)c1ccc(Cl)cc1` (configuration not stated), the protection from apoptosis was -2.83%.
The figure for `COc1cccc(/C=N/Nc2ncc(C(F)(F)F)cc2Cl)c1O` is 131% (active); for `COc1ccc(Sc2nc(-c3ccccc3)ncc2OC)cc1` it is -2.84%.
On to `COC(=O)c1ccc(NC(=O)c2ccccc2NS(=O)(=O)c2ccccc2)cc1`, for which the protection from apoptosis was 32.1%.
Regarding `CC1(C)CC[C@@]2(C(=O)O)C(C1)C1=CCC3[C@@]4(C)CC[C@H](O)C(C)(C)C4CC[C@@]3(C)[C@]1(C)C[C@H]2O` (some centres not stated), the protection from apoptosis was 22.4%.
With `Cc1cccc(NC(=O)Nc2cccc(Oc3c(F)c(F)c(F)c(F)c3F)c2)c1`, the protection from apoptosis is 99.2% (active).
As to `Cc1nn(-c2ccccc2)c(C)c1NC(=O)COc1ccc(Cl)cc1Cl`, the protection from apoptosis was 0.164%.
As to `CN(Cc1ccc(F)cc1)C(=O)CN1C(=O)c2ccccc2S1(=O)=O`, the protection from apoptosis was -4.27%.
As for `COC(=O)C1=C(C)N(Cc2ccccc2)C(=NCCCOC(C)C)N[C@H]1c1ccccc1`, the protection from apoptosis is 11.4%.
For `CCOC(=O)c1ccc(NC(=O)Cn2cnc3cc(C)c(C)cc32)cc1`, the protection from apoptosis was 105% (active).
Consider `COc1ccc(C)cc1NC(=O)CSc1cccc[n+]1[O-]`, for which the protection from apoptosis is -1.83%.
Consider `COc1ccccc1CNC(=O)COC(=O)c1cccs1`, for which the protection from apoptosis was -8.13%.
For `COc1ccc(C(=O)COC(=O)C(O)c2ccccc2)c(OC)c1` (configuration not stated) the value was -0.354%; for `CC(CNC(=O)Cn1cnc2c(OCc3ccccc3)ncnc21)c1ccccc1` (configuration not stated), 0.936%; for `CC(C)n1cnc2c(NCc3ccccc3)cc(N[C@@H](CO)Cc3ccccc3)cc21`, 135% (active).
For `COc1ccc(CCNC(=O)COC(=O)c2cnc(Cl)c(Cl)c2)cc1`, the protection from apoptosis was -3.76%.
For the compound `CCCOc1ccc(Cc2c(O)nc(SC)[nH]c2=O)cc1C`, the protection from apoptosis is -2.93%.
For the compound `O=C(COC(=O)COc1ccccc1F)Nc1cccc(S(=O)(=O)N2CCCCC2)c1`, the protection from apoptosis is -4.07%.
As to `Cc1ccc(CNC(=O)COc2ccc(S(=O)(=O)NC(C)C)cc2)cc1`, the protection from apoptosis was -8.98%.
As for `COc1cc(/C=N/NC(=O)c2ccoc2C)ccc1OCCN1CCCCC1`, the protection from apoptosis was -1.12%.
For `Cc1ccc(OCc2cc(C(=O)N(C)CCc3ccccc3)no2)cc1C` the value was -0.126%; for `CC(=O)Nc1ccc(Nc2c3ccccc3nc3ccccc23)cc1`, 88.6% (active); for `CC(C#N)OC(=O)c1cccnc1SCC(=O)Nc1ccc2c(c1)OCO2` (configuration not stated), 3.24%.
For `O=C(N/N=C/c1ccoc1)c1ccc(Cl)cc1Cl` the value was -6.52%; for `COc1cc2cc(C(=O)N/N=C/c3cccc(OC)c3OC)[nH]c2cc1OC`, 0.139%.
Consider `N#Cc1cccc(Nc2c3c(nc4ccccc24)CCCC3)c1`, for which the protection from apoptosis was 10.5%.
With `Oc1ccc2ccccc2c1N=Nc1nccs1`, the protection from apoptosis was 83.9% (active).
On to `COc1ccccc1-c1nnc2n1N=C(c1ccc(OC(F)F)c(OCC3CC3)c1)CS2`, for which the protection from apoptosis is 14.1%.
On to `O=C(CNC(=O)c1ccccc1F)OCC(=O)c1c[nH]c2ccccc12`, for which the protection from apoptosis is -14.7%.
On to `CCOC(=O)c1cnc(-n2nc(C)cc2C)nc1Nc1cccc(C(C)=O)c1`, for which the protection from apoptosis was 8.92%.
`COc1ccc(S(=O)(=O)N2CCCCCC2)cc1NC(=O)Cc1ccc(OC)c(OC)c1`: the protection from apoptosis is -0.791%.
For the compound `CC(C)(C)OC(=O)C[C@@H]1C/C=C\C[C@@H](CC(=O)N[C@H](CO)Cc2ccccc2)C(=O)NC[C@@H](c2ccccc2)OC1=O`, the protection from apoptosis is 6.98%.

For the origin of these results see PubChem BioAssay AID435005 (Broad Institute, 2010).
